High-throughput results deposited in PubChem BioAssay by National Center for Advancing Translational Sciences (NCATS).
An excerpt weighted towards active compounds, which were near 3.1% of everything screened.
p53null 39C tox = p53 null cell cytotoxicity, nonpermissive temperature; H1299 p53-null (neo) cells, 39C, ATPlite viability, 24 h; Potency, µM (doses to about 46.1 µM), for inactives: at the top dose activity, negative = cell killing, most hits filed as cytotoxic; 0.97% of 55,000 active; AID 904;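 further: 0% = DMSO only and -100% = full killing by 100 µM tamoxifen; nearly all actives have a fitted effect of over 50% in size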
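ATP-luminescence viability readout (ATPlite, 20 min RT) after 24 hr compound treatment at 39C of H1299-neo or H1299-p53A138V cells; titration up to 46 uM; normalized to DMSO and 100 uM tamoxifen; Hill-fit AC50.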
PMP22 txn = PMP22 gene transcription modulation. S16 Pmp22-F2sN Schwann cells, FLuc/NLuc coincidence luminescence, 24 h. Potency, µM (highest dose often 57.5 µM), for the others: at the top dose activity change, negative = inhibition, usual class: inhibitors. 2% of 43,000 active. AID 1508649; active means clear falling dose curves in both reporters; inconclusive means both reporters move, but less clearly or upward; inactive means either reporter flat; the % is the NLuc reporter signal
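Rat S16 Pmp22-F2sN cells, 500-1,000/well in phenol red-free DMEM + 10% FBS, compound-treated 24 h (37C, 5% CO2). Luminescence: FLuc read, Stop&Glo added, NLuc read.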
p53null 32C kill = selectivity test: cytotoxicity in p53 null cells, permissive temperature; H1299-neo p53 null cells, ATP luminescence, 24 h, 32C; Potency, µM (series often up to 46.1 µM), for the others: at the highest dose activity change, negative = cytotoxicity, most hits filed as cytotoxic; 0.62% of 55,000 active; AID 903;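 further: 0% = DMSO only and -100% = full killing by 100 µM tamoxifen; nearly all actives have a fitted effect of over 55% in size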
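H1299-neo (p53-null) cells, 600/well, were pre-incubated overnight at 37C, then exposed to compounds at up to 46 uM for 24 hr at 32C. Viability was measured as ATP content by luminescence, and AC50 values came from Hill fits.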
OvCa metastasis = inhibitors of ovarian cancer cell adhesion and invasion in omental model; Potency, µM (doses to about 45.8 µM), without a hit: at the top dose activity change, negative = inhibition, most hits filed as inhibitors; AID 1963576; 0.1% of 46,000 active; SKOV3ip1-GFP adhesion/invasion on 3D omental model, fluorescence;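 further: plate controls were DMSO wells for no effect and tomatine positive control wells for full effect; nearly all actives have a fitted effect of over 65% in size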
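Primary human omental fibroblast/mesothelial 3D culture pre-formed 48 h. SKOV3ip1-GFP cells added with compounds (0.36-46 umol/L), incubated 2 h RT/16 h 37 C, fixed; GFP cells quantified at 488/509 nm.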
mTORC1 inh = inhibitors of mTORC1 signaling in Tsc2-/- p53-/- MEF cells; Tsc2-/- p53-/- MEF, phospho-rpS6 immunofluorescence/PI, 24 h; Potency, µM (top dose mostly 38.3 µM), inactives show top-dose activity change, negative = inhibition, most hits filed as inhibitors; 0.78% of 44,000 active; AID 493208;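 further: plate controls were DMSO for no effect and rapamycin for full effect; nearly all actives have a fitted effect of over 50% in size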
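Readout is phospho-S6 Alexa 488 signal normalized to PI per well, reported as % active cells with thresholds set from rapamycin (7.5 nM) and DMSO controls. Cells: Tsc2-/-, p53-/- MEFs, 24 hrs compound at 37 C; PI cell number serves as viability.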
S16 viability = cytotoxicity in S16 Pmp22-F2sN Schwann cells; 0.48% of 43,000 active; S16 Pmp22-F2sN Schwann cells viability, CellTiter-Glo, 24 h; Potency, µM (series often up to 57.5 µM), inactives show top-dose activity change, negative = cytotoxicity, usual class: cytotoxic; further: nearly all actives have a fitted effect of over 65% in size
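S16 Pmp22-F2sN Schwann cells (500-1,000/well) in phenol-red-free DMEM with 10% FBS received 23 nL compound by pin tool for 24 h at 37 °C. Viability was then read as CellTiter-Glo luminescence after 15 min at room temperature.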
Starred values were filed as active, the others as inactive. Unless noted, the call rests on the fitted dose curve; in most records, active means well fitted curve in the direction sought with a large enough effect; inconclusive means small, poorly fitted or top-dose-only effect, or another doubt; inactive means no such curve, though single readings can be large; an effect the other way counts as inactive or inconclusive. Unless noted, on the % scale 0 is the no-effect control and ±100 the full control effect; potency means the concentration at half of the fitted maximal effect.

O=C(CSc1nnc2[nH]c(=O)cc(-c3ccccc3)n12)Nc1cc(C(F)(F)F)ccc1Cl was read as p53null 39C tox 0.79µM*, PMP22 txn inconclusive, p53null 32C kill 1.3µM*, OvCa metastasis -2%, mTORC1 inh -7% and S16 viability -6%.
`Cc1ccccc1CCNC(=O)c1cc2ccccn2n1` gave p53null 39C tox 10µM*, p53null 32C kill inconclusive, OvCa metastasis 5% and mTORC1 inh 0%.
`COc1ccc(CCNS(=O)(=O)c2c(C)nc3sc(C)cn3c2=O)cc1OC` gave p53null 39C tox 2%, PMP22 txn -9%, p53null 32C kill 6%, OvCa metastasis 4%, mTORC1 inh -11% and S16 viability 17%.
`COCCCNC(=O)c1oc2c(c1C)-c1nn(Cc3cccc(Cl)c3)cc1CC2` gave p53null 39C tox 18µM*, PMP22 txn inconclusive, p53null 32C kill 20%, OvCa metastasis 0%, mTORC1 inh 7% and S16 viability inconclusive.
`CCCCOc1cccc(NC(=O)c2cccc(C(=O)Nc3cccc(OCCCC)c3)c2)c1` gave p53null 39C tox -14%, PMP22 txn -16%, p53null 32C kill 6%, OvCa metastasis -14%, mTORC1 inh 7.4µM* and S16 viability -2%.
`COC(=O)C=CC(=O)OC` gave OvCa metastasis 15%.
`CN1CCC(CNc2ccc3ncc(-c4cccc(OC(F)(F)F)c4)n3n2)CC1` gave OvCa metastasis -9%.
For CCC(C(=O)NCCc1ccc(OC)c(OC)c1OC)n1nc(C)c2sc3ccccc3c2c1=O (centres undefined) the results were p53null 39C tox 1%, PMP22 txn inconclusive, p53null 32C kill -11%, OvCa metastasis 0%, mTORC1 inh 1% and S16 viability inconclusive.
Screening Cc1nn2c(=O)cc(COC(=O)c3ccc(NC(=O)c4cccs4)cc3)nc2s1 returned p53null 39C tox 11%, PMP22 txn inconclusive, p53null 32C kill 0%, OvCa metastasis -4%, mTORC1 inh 10% and S16 viability -6%.
For c1ccc2c(-c3cnn4cc(-c5ccc(N6CCNCC6)cc5)cnc34)ccnc2c1 the results were OvCa metastasis 23µM*.
Nc1ncnc2c1c(-c1cccc(OCc3ccccc3)c1)cn2C1CC(CN2CCCC2)C1 (centres undefined) was read as OvCa metastasis -18%.
For O=C(c1cnc(N2CCOCC2)c2ccccc12)N1CCN(c2ccccc2)CC1 the results were p53null 39C tox 13µM*, PMP22 txn inconclusive, p53null 32C kill -3%, OvCa metastasis 6%, mTORC1 inh -4% and S16 viability -3%.
Screening Cc1ccc(CN2C(=O)C(=O)c3cc(Br)cc(C)c32)cc1 returned p53null 39C tox 11µM*, PMP22 txn inconclusive, p53null 32C kill inconclusive, OvCa metastasis 13µM*, mTORC1 inh inconclusive and S16 viability inconclusive.
COc1ccc(OC)c(-c2cc(C(=O)Nc3cnn(Cc4ccc(Cl)cc4Cl)c3)no2)c1 was read as p53null 39C tox 10µM*, p53null 32C kill inconclusive, OvCa metastasis inconclusive and mTORC1 inh inconclusive.
Screening Cc1cc(OCCCn2c(CCNC(=O)C3CCCCC3)nc3ccccc32)ccc1Cl returned p53null 39C tox 25µM*, PMP22 txn inconclusive, p53null 32C kill inconclusive, OvCa metastasis inconclusive, mTORC1 inh 1% and S16 viability inconclusive.
